Assay outcomes as filed in PubChem BioAssay.
The list is not random: actives were taken first. Their share in the collection is about 1.3%.
Gli-Sufu block: blocks Gli-Sufu signaling in a luciferase reporter; Sufu-KO-LIGHT fibroblasts, Gli luciferase reporter luminescence; inhibition, % at 5 µM; actives 0.74% (n = 340,000);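 active = inhibition above about 55%, limit read from the data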;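 also: 0% = DMSO-treated cells and 100% = wells with medium but no cells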
NCOA2 inhibitor: human SRC2 (NCOA2) inhibition. inhibition, % at 9 µM. actives 0.17% (n = 370,000). Q15596. HEK293 GAL4-SRC2 luciferase reporter, luminescence. AID 651957;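 active = inhibition above the mean inhibition of all tested compounds plus 3 SD, set per campaign, cut at about 52% in these data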;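 also: 0% = DMSO treated cells and 100% = cells given Gossypol at 36 µM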
COUP-TFII inh: inhibitors of human COUP-TFII (NR2F2); AID 686940; inhibition, % at 8.6 µM; P24468; HEK293T NGFI-A luciferase reporter, luminescence; actives 0.7% (n = 370,000);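 active = inhibition above a per-plate cutoff, mean inhibition of test wells between control levels plus 3 SD, cut at about 38% in these data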;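 also: cells cotransfected with COUP-TFII expression vector driving the NGFI-A reporter; 0% = median of COUP-TF2 test wells and 100% = reporter-only cells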
NCOA3 inh: human NCOA3 inhibition. Q9Y6Q9. HEK293 GAL4-SRC3 luciferase reporter, luminescence. inhibition, % at 3.6 µM. actives 0.17% (n = 360,000). AID 588352;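 active = inhibition above a per-campaign cutoff, the mean of all compounds plus 3 SD, cut at about 60% in these data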;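 also: 0% = DMSO-treated cells and 100% = gossypol-treated cells at 36 µM; higher means less SRC3-driven luciferase light from the GAL4 reporter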
Target sequence (Q9Y6Q9 whole entry, looked up, the tested form may be a part): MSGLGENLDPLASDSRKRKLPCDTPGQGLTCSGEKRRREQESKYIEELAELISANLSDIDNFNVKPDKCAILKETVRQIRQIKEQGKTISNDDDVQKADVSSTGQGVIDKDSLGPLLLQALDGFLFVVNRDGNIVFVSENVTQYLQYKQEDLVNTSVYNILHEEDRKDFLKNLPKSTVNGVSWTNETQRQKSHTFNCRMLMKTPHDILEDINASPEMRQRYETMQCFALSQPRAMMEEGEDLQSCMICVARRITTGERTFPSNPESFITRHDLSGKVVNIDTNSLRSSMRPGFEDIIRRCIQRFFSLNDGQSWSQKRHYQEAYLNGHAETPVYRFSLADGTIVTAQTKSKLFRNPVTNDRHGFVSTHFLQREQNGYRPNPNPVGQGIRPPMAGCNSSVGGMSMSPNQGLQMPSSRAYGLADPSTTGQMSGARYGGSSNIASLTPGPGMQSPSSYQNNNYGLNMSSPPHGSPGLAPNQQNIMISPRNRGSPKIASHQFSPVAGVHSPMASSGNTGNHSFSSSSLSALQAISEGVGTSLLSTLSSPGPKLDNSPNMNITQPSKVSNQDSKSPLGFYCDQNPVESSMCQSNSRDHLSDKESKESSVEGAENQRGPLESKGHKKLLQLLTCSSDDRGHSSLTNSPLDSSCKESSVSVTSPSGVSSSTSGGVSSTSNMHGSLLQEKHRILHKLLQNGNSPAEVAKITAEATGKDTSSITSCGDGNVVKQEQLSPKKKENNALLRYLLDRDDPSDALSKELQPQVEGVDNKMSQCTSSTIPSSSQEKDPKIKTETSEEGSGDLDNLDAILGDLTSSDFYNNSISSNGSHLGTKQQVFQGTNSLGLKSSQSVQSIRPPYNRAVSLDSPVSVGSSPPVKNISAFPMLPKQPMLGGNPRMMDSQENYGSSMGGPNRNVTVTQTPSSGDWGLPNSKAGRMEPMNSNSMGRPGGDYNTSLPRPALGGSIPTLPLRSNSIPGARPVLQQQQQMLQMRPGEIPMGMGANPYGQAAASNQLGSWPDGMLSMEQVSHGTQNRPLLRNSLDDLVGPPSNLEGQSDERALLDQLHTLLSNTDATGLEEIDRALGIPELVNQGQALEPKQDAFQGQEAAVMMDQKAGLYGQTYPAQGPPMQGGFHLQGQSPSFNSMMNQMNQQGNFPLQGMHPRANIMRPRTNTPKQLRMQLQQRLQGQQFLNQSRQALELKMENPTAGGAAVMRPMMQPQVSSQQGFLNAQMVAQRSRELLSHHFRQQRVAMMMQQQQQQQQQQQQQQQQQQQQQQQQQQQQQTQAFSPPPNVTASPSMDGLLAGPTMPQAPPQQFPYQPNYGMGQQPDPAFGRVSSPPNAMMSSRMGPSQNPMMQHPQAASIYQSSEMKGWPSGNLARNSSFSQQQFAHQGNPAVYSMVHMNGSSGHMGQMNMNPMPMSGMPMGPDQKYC
NCOA1 inh: inhibitors of human steroid receptor coactivator 1 (SRC1); Q15788; HEK293 GAL4-SRC1 luciferase reporter, luminescence; actives 0.12% (n = 360,000); inhibition, % at 3.6 µM;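 active = inhibition above the campaign mean plus 3 SD, with each screening campaign given its own cutoff, cut at about 60% in these data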;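 also: 0% = DMSO treated cells and 100% = gossypol at 36 µM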
NR5A2 inv ag: NR5A2 inverse agonism in reporter assay. AID 602396. actives 0.13% (n = 360,000). O00482. HEK293T StAR-luciferase reporter, LRH-1 transfected, 24 h. inhibition, % at 3.6 µM;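 active = inhibition above the mean inhibition of all tested compounds plus 3 SD, cut at about 73% in these data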;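 also: 0% = DMSO wells and 100% = reporter-only cells lacking LRH-1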
The depositor's hits bear a star; nt = not tested or not shown.

SMILES	Gli-Sufu block	NCOA2 inhibitor	COUP-TFII inh	NCOA3 inh	NCOA1 inh	NR5A2 inv ag
CC12CC[C@H]3[C@@H](CCC4(O)C[C@H](O)CCC34/C=N/NC(=O)Cc3ccccc3)C1(O)CCC2C1=CC(=O)OC1 (some centres undefined)	2	5	-7	10	5	7
O=C(NCCN1CCC2(CC1)C(=O)NCN2c1ccccc1)c1ccc2ccccc2c1	nt	-15	6	nt	nt	nt
CCCC(=O)N1c2ccc(Cl)cc2C(c2ccccc2)=NCC1C(=O)NC(C)(C)C (centres undefined)	nt	16	4	nt	nt	nt
CCOC(=O)[C@]12Cc3c(cc(OC)c(OC)c3OC)[C@H]1N(C1CCCCC1)C(=O)c1ccccc12	nt	-5	60*	nt	nt	48
COc1cc2cc(C(=O)N3CC(COS(C)(=O)=O)c4ccc(O)cc43)[nH]c2c(OC)c1OC (centres undefined)	94*	nt	nt	94*	90*	65
COC(=O)C1=C(c2ccc(OC(F)(F)F)cc2)C[C@@H]2CC[C@H]1N2C(=O)NCc1ccco1	nt	10	11	nt	nt	nt
CC12CC[C@H]3[C@@H](CCC4(O)C[C@H](O)CCC34/C=N/NC(=O)c3ccccc3[N+](=O)[O-])C1(O)CCC2C1=CC(=O)OC1 (some centres undefined)	14	-70	-13	-2	3	-4
O=P(OCCCl)(OCCCl)OCCCl	nt	11	6	nt	nt	nt
Cc1nc2c(=O)n(C)c(=O)nc-2n(C)n1	76*	75*	64*	92*	87*	95*
CC=CC(C)=CC(C)C(=O)CC(O)CC1CC(=O)NC(=O)C1 (centres undefined)	nt	-13	39*	0	21	41
C=C1C(=O)OC2CC(C)C3C=CC(=O)C3(C)C(O)C12 (centres undefined)	94*	nt	nt	42	36	81*
Cc1ccc(C[n+]2c(-c3ccc(C)cc3)cc(-c3ccc(C)cc3)cc2-c2ccc(C)cc2)cc1	90*	nt	nt	83*	68*	95*
CCCC[C@@H](C)C[C@@H](C)C(=O)N(C)[C@@H](CC(C)C)C(=O)N[C@H](C(=O)N(C)[C@H](C(=O)N1C[C@@H](O)C[C@H]1C(=O)N1C(=O)C=C[C@@H]1C)C(C)C)C(C)OC(C)=O (some centres undefined)	7	nt	nt	46	-99	75*
Fc1cccc(CCNCc2ccccn2)c1	-15	-11	-12	2	-3	-5
CC12CC(=O)C3C(CCC4CC=CCC43C)C1CCC2=O (centres undefined)	6	24	11	-12	1	-12
Cn1c(=O)n(C)c2cc([N+](=O)[O-])c(N3CCNCC3)cc21	57*	-6	-2	-10	-16	8
CC(=O)O[C@H]1[C@H]2O[C@]23[C@@H]2CC[C@]4(O)C[C@@H](O)CC[C@]4(C)C2CC[C@]3(C)[C@H]1c1ccc(=O)oc1 (some centres undefined)	-2	nt	nt	89*	86*	100*
CC(C)(C)N1CC(C(=O)c2ccccc2)C1c1ccccc1 (centres undefined)	-3	3	4	0	-31	1
CC(C)C(C(=O)NC(C)(C)C)N1C(=O)CN=C(c2ccccc2)c2ccccc21 (centres undefined)	nt	-1	12	nt	nt	nt
COC(=O)C1CN(C#N)N(c2ccc(Cl)cc2)C12c1ccccc1-c1ccccc12 (centres undefined)	47	nt	nt	73*	-27	28
O=S(=O)(c1ccc(Cl)cc1)N1Cc2ccc(Br)cc2-n2nncc2C1	nt	20	9	nt	nt	nt
C=C1C(=O)O[C@@H]2C[C@@H](C)[C@@H]3C4OC4C(=O)[C@@]3(C)[C@@H](O)[C@H]12 (some centres undefined)	18	78*	68*	-13	-62	66
C[C@H]1CCC[C@@H](O)CCC/C=C/c2cc(O)cc(O)c2C(=O)O1	2	21	34	64*	58	36
COC(=O)C1=C(c2ccc(C(C)=O)cc2)C[C@@H]2CC[C@H]1N2C(=O)NCCOc1ccccc1Cl	5	-2	-5	-3	0	-10
C=C(C=O)C[C@@H]1C[C@H](O)C2OC3C[C@]4(C)OC5/C=C\CC6OC7C(CC=CCC6OC5CCCC4OC3CC2O1)OC1CC2OC3CC(=O)OC3C[C@@H](C)C[C@@]2(C)OC1C[C@@H]7C (some centres undefined)	61*	nt	nt	nt	nt	nt
SMILES	Gli-Sufu block	NCOA2 inhibitor	COUP-TFII inh	NCOA3 inh	NCOA1 inh	NR5A2 inv ag
CC12CCC(O)CC1CCC1C2CCC2(C)C(C3=CC(=O)OC3)C(O)CC12O (centres undefined)	-5	2	51*	67*	52	86*
C=C1C(=O)O[C@H]2C[C@@H](C)[C@@H]3C=CC(=O)[C@@]3(C)C[C@H]12	61*	72*	32	nt	nt	nt
CC(=O)OC(C)(C)/C=C/C(=O)[C@](C)(O)C1[C@H](O)C[C@@]2(C)C3CC=C4C(C[C@H](O)C(=O)C4(C)C)[C@]3(C)C(=O)C[C@]12C (some centres undefined)	85*	nt	nt	28	-4	34
O=[N+]([O-])c1ccc(N2CCNCC2)c(Cl)c1	15	24	4	0	12	1
CCCCCn1c(=O)c(C(=O)Nc2cnccn2)c(O)c2ccccc21	63*	7	-5	3	2	19
O=[N+]([O-])c1ccc(N(CCO)CCO)c2c1no[n+]2[O-]	nt	58*	-14	67*	55	83*
C[C@H]1CC[C@@H]2[C@@H](C)[C@H]3[C@H](C[C@H]4[C@@H]5CC=C6C[C@@H](O[C@@H]7O[C@H](CO)[C@H](O)[C@H](O[C@@H]8O[C@H](CO)[C@@H](O)[C@H](O)[C@H]8O)[C@H]7O[C@@H]7O[C@@H](C)[C@H](O)[C@@H](O)[C@H]7O)CC[C@]6(C)[C@H]5CC[C@]34C)N2C1	-9	0	-4	-11	8	0
Cc1cc([N+](=O)[O-])c2ccccc2[n+]1[O-]	17	nt	nt	52	63*	58
C[C@H]1[C@@H](OS(=O)(=O)O)C[C@@H]2C[C@H]([C@@H](O)c3cc(=O)[nH]c(=O)[nH]3)NC3=NC[C@H]1N32	76*	nt	nt	58	59	99*
Cc1nc2ccccn2c1P(=S)(c1ccccc1)c1ccccc1	nt	11	-7	-13	8	6
CNC(=O)Nc1ccc(C(=O)N/N=C\C23CC[C@@H](O)CC2(O)CC[C@@H]2[C@@H]3CCC3(C)C(C4=CC(=O)OC4)CCC23O)cc1 (some centres undefined)	9	-21	1	9	-15	-12
C[C@]12CC[C@H]3C(CCC4(O)CC(O)CC[C@]34C=O)C1=CC[C@H]2c1ccc(=O)oc1 (some centres undefined)	-4	-17	36	44	26	40
C=C(CC1CC(O)[C@]2(C)OC3CC4OC5C[C@]6(C)O[C@]7(C)CCC8OC9C[C@]%10(C)OC%11C(C)=CC(=O)OC%11CC%10OC9C[C@@H](C)C8OC7CC6O[C@]5(C)C/C=C\C4OC3CC2O1)C(=O)O (some centres undefined)	-6	-2	-10	14	-1	10
C[C@H]1CCC/C=C/C2C[C@H](O)CC2[C@H](O)/C=C/C(=O)O1 (some centres undefined)	87*	nt	nt	67*	21	89*
CC1=CC(C)CC(C)OC(=O)CC(c2ccc(O)cc2)NC(=O)C(Cc2c(Br)[nH]c3ccccc23)N(C)C(=O)C(C)NC(=O)C(C)C1 (centres undefined)	83*	22	-21	22	-14	25
O=C(c1ccccc1)N1Cc2cc(Br)ccc2-n2nncc2C1	nt	-9	-9	nt	nt	nt
Cc1cc(N2CCNC[C@H]2C)ccc1N1CC[C@H](O)C1	nt	15	-3	nt	nt	nt
COc1cccc(NC2=NCCS2)c1	nt	-18	5	nt	nt	nt
